Assay results from PubChem BioAssay (Tox21).
Calls of active or inactive are those of the source. Where a call stands in place of a potency, no number is given. Unless noted, calls follow the shape of the dose curve; as a rule, active = well fitted curve in the direction sought with a large enough effect in the repeat runs; inconclusive = weak or mixed curves; inactive = no such curve, though single readings can be large; an effect the other way counts as inactive or inconclusive. Starred links: 1 amine or outer side, 2 acyl side, 3 side chain; linkers in the order of their positions; H or OH if unused. Positions of bridges follow the written chain, without caps; N, C: chain ends. Non-standard residues stand in square brackets, D forms with d. Residues, ends and D or L forms follow the SMILES beside them. *: point of attachment. X5 = NC1=N[C@@H]([C@H](N[*:1])C(=O)[*:2])C[C@H](O)N1; ΔAla(Z-3-ureido) = NC(=O)N/C=C(\N)C(=O)O; β3hOrn = NCCC[C@H](N)CC(=O)*; Dap = NC[C@H](N)C(=O)O

Columns and labels:
[1] = qHTS assay to identify small molecule antagonists of the thyroid receptor (TR) signaling pathway - cell viability counter screen (AID 743064); also: nearly all actives have a fitted effect of over 50% in size; also: potency is read from the fitted curve at half-maximal effect
How it was run: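 GH3.TRE-Luc cells, 4 h pre-plating; cpd + T3 1 nM final; 37 °C 23.5 h; CellTiter-Fluor 30 min; fluorescence read.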

[2] = qHTS assay to identify small molecule antagonists of the thyroid receptor (TR) signaling pathway (AID 743065); also: nearly all actives have a fitted effect of over 55% in size; also: potency is read from the fitted curve at half-maximal effect
How it was run: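 GH3.TRE-Luc rat pituitary cells carrying two TR response elements driving luciferase were plated for 4 h, given compound plus 1 nM T3 (final), and incubated 23.5 h at 37 C. ONE-Glo luminescence measured reporter inhibition; CellTiter-Fluor fluorescence tracked cytotoxicity.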

[3] = tested on: thyroid hormone receptor (rat, GH3 cells); assay: qHTS assay to identify small molecule agonists of the thyroid receptor (TR) signaling pathway (AID 743066; calls by dose curve)
[4] = qHTS assay to identify small molecule antagonists of the estrogen receptor alpha (ER-alpha) signaling pathway - cell viability counter screen (AID 743074; calls by dose curve;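 also: HEK293 cells carrying ER-alpha-UAS-bla reporter stimulated with 17beta-estradiol; nearly all actives have a fitted effect of over 45% in size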)
[5] = biological target: Estrogen receptor (Homo sapiens) (UniProt P03372); assay: qHTS assay to identify small molecule agonists of the estrogen receptor alpha (ER-alpha) signaling pathway (AID 743075; calls by dose curve;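 also: HEK293 GripTite cells with ER-alpha and UAS-driven beta-lactamase reporter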; also: potency is read from the fitted curve at half-maximal effect)
[6] = qHTS assay to identify small molecule antagonists of the estrogen receptor alpha (ER-alpha) signaling pathway using the BG1 cell line - cell viability counter screen (AID 743081);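 also: compound given together with 17beta-estradiol as the ER stimulus; nearly all actives have a fitted effect of over 45% in size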; also: potency is read from the fitted curve at half-maximal effect
[7] = biological target: Aromatase (Homo sapiens) (UniProt P11511); assay: qHTS assay to identify aromatase inhibitors (AID 743083); also: nearly all actives have a fitted effect of over 55% in size; also: potency is read from the fitted curve at half-maximal effect
[8] = biological target: Aryl hydrocarbon receptor (Homo sapiens) (UniProt P35869); assay: qHTS assay to identify small molecule that activate the aryl hydrocarbon receptor (AhR) signaling pathway (AID 743085); also: nearly all actives have a fitted effect of over 15% in size; also: potency is read from the fitted curve at half-maximal effect;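 as to activation: HG2L7.5c1 human HepG2 liver cells with stably integrated DRE-driven firefly reporter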
How it was run: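 Luminescence read-out: ONE-Glo reagent, 30 min at room temperature, in HG2L7.5c1 HepG2 reporter cells treated 24 h at 37C. Viability was measured beforehand by CellTiter-Fluor fluorescence after 30 min at 37C.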

[9] = biological target: Peroxisome proliferator-activated receptor gamma (Homo sapiens) (UniProt P37231); assay: qHTS assay to identify small molecule agonists of the peroxisome proliferator-activated receptor gamma (PPARg) signaling pathway (AID 743094; active = well fitted activation curve with a large enough effect in the signal ratio in the repeat runs, not every such curve was filed as active; inconclusive = weak or mixed curves, or effect the other way; inactive = no such curve, though single readings can be large or run the other way; the % refers to the signal ratio)
How it was run: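 Agonist activity was taken from a beta-lactamase reporter (FRET substrate, 1 h at room temperature) in HEK293H cells carrying a PPARg UAS-bla construct. Compounds in DMSO were incubated 17 h at 37C after a 5 h cell pre-incubation.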

[10] = biological target: Nuclear receptor subfamily 1 group I member 2 (Homo sapiens) (UniProt O75469); assay: Human pregnane X receptor (PXR) activation by small molecules, qHTS assay (AID 1346985); also: nearly all actives have a fitted effect of over 40% in size; also: potency is read from the fitted curve at half-maximal effect
How it was run: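 DPX-2 cells (HepG2 co-transfected with a PXR response element and a CYP3A4-promoter luciferase construct) were seeded at 2,000 per well, rested 5 hr at 37C, then exposed to DMSO-dissolved compounds for 24 hr. Activation was read as luciferase luminescence.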

[11] = qHTS assay to identify small molecule that activate the aryl hydrocarbon receptor (AhR) signaling pathway - cell viability counter screen (AID 743086);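 also: HepG2 liver cells carrying the AhR DRE luciferase reporter; nearly all actives have a fitted effect of over 45% in size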
How it was run: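 HepG2-AhR-luc (HG2L7.5c1) cells, 4000/well, were preincubated 5 h at 37C, exposed to compound in qHTS format for 24 hr at 37C, then given CellTiter-Fluor for 30 min; viability was read as fluorescence in the reporter wells.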

[12] = biological target: Estrogen receptor (Homo sapiens) (UniProt P03372); assay: qHTS assay to identify small molecule antagonists of the estrogen receptor alpha (ER-alpha) signaling pathway (AID 743069; active = well fitted curve in the direction sought with a large enough effect in the signal ratio in the repeat runs, not every such curve was filed as active; inconclusive = weak or mixed curves, or effect the other way; inactive = no such curve, though single readings can be large or run the other way; the % refers to the signal ratio)
How it was run: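 A 17beta-estradiol challenge was applied right after compound transfer to ER-alpha-UAS-bla HEK293 cells previously kept in charcoal-stripped serum. Plates stood 18 hr at 37C and 5% CO2; fluorescence was read following 2 hr FRET substrate loading at room temperature.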

[13] = biological target: Estrogen receptor (Homo sapiens) (UniProt P03372); assay: qHTS assay to identify small molecule agonists of the estrogen receptor alpha (ER-alpha) signaling pathway using the BG1 cell line (AID 743079); conditions: BG1Luc4E2 cells, ERE-luciferase agonist, 22 h; activation: at 70.3 µM (top of the series); also: nearly all actives have a fitted effect of over 20% in size; also: potency is read from the fitted curve at half-maximal effect
[14] = qHTS assay to identify aromatase inhibitors - cell viability counter screen (AID 743084);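 also: cells stimulated with testosterone during compound exposure; nearly all actives have a fitted effect of over 55% in size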; also: potency is read from the fitted curve at half-maximal effect
[15] = qHTS assay to identify small molecule antagonists of the estrogen receptor alpha (ER-alpha) signaling pathway using the BG1 cell line (AID 743080; calls by dose curve;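 also: BG1 cells stimulated with 17beta-estradiol alongside compound; nearly all actives have a fitted effect of over 25% in size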)
How it was run: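 Luciferase inhibition measured with ONE-Glo after 30 min at RT in BG1Luc4E2 cells given test compounds and 17beta-estradiol for 21.5 h at 37 C; CellTiter-Fluor viability read in the same wells beforehand.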

[16] = biological target: Nuclear receptor subfamily 1 group I member 2 (Homo sapiens) (UniProt O75469); assay: CYP3A4 induction through human pregnane X receptor (PXR) by small molecules, qHTS assay (AID 1346984); also: nearly all actives have a fitted effect of over 40% in size
How it was run: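 Read-out is luminescence after One-Glo addition, following a 3 hr, 37C incubation with Luciferin-IPA CYP3A4 substrate (3uM final). Before that, compounds were on DPX-2 cells (HepG2 co-transfected with PXR element plus CYP3A4-promoter luciferase) for 24 hr at 37C.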

Sequence of Aryl hydrocarbon receptor (Homo sapiens) (P35869 whole entry, looked up): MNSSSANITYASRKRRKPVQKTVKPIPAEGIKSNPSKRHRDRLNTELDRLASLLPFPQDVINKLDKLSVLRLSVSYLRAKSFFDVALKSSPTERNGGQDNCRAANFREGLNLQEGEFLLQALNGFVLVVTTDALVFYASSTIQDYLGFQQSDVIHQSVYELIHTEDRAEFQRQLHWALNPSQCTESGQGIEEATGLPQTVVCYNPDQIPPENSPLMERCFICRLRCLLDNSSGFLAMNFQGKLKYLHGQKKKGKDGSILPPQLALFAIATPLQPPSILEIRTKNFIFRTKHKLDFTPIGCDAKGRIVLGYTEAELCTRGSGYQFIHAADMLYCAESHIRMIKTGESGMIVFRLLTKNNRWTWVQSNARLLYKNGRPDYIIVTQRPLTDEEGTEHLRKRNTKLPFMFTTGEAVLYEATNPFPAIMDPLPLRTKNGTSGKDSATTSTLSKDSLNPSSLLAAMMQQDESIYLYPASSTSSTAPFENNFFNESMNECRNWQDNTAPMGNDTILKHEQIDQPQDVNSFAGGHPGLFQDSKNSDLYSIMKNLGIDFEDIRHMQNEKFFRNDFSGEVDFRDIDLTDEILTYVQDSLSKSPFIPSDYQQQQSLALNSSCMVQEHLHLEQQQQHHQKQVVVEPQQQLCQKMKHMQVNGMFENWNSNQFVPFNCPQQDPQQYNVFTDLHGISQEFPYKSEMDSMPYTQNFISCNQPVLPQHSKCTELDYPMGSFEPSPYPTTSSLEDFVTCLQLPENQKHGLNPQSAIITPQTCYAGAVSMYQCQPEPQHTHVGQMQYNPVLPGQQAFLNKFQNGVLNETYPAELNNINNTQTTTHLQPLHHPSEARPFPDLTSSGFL
Sequence of Estrogen receptor (Homo sapiens) (P03372 whole entry, looked up): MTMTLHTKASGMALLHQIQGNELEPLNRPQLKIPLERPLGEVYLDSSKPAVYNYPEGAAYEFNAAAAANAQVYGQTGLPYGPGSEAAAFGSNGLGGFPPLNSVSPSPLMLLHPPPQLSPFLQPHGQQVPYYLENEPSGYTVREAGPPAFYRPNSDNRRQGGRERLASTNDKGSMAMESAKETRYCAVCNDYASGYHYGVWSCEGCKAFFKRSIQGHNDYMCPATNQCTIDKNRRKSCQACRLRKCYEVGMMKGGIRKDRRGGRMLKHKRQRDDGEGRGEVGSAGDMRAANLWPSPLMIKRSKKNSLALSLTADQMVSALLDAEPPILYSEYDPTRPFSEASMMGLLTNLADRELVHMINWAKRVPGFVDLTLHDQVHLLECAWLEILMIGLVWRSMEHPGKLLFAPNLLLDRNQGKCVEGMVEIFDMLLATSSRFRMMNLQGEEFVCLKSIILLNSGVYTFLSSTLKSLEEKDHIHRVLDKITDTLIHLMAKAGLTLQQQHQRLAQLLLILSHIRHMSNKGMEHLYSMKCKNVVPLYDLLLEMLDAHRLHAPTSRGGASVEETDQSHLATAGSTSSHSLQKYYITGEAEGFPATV
Sequence of Peroxisome proliferator-activated receptor gamma (Homo sapiens) (P37231 whole entry, looked up): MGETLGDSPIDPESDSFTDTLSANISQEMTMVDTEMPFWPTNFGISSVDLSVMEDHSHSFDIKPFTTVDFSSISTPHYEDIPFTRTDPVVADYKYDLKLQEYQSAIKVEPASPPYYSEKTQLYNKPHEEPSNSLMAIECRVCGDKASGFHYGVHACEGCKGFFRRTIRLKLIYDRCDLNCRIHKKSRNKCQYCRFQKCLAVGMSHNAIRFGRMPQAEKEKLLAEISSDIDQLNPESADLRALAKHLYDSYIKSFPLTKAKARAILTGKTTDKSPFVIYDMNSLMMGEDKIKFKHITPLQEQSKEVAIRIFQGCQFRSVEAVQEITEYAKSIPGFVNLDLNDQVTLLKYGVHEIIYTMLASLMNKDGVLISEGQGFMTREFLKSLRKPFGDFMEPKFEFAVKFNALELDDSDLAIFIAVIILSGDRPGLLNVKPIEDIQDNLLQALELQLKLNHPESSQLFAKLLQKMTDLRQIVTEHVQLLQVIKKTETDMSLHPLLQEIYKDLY
Sequence of Aromatase (Homo sapiens) (P11511 whole entry, looked up): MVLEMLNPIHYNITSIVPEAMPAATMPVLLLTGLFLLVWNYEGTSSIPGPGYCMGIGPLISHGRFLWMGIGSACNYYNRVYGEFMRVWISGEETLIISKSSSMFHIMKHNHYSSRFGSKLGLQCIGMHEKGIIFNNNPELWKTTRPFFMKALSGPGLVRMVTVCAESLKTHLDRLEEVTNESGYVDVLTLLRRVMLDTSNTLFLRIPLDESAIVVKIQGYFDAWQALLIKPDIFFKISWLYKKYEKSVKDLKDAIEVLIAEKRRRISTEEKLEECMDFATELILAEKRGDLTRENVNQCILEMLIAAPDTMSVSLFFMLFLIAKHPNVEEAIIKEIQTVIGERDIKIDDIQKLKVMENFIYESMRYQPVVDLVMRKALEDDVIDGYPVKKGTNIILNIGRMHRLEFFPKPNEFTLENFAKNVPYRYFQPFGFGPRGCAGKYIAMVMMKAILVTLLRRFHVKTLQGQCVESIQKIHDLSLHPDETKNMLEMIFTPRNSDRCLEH

| SMILES | Potency [1] | Potency [2] | Potency [3] | Potency [4] | Potency [5] | Potency [6] | Potency [7] | Potency [8] | Potency [9] | Potency [10] | Potency [11] | Potency [12] | Potency [13] | Potency [14] | Potency [15] | Potency [16] |
| --- | --- | --- | --- | --- | --- | --- | --- | --- | --- | --- | --- | --- | --- | --- | --- | --- |
| CC(C)(C)C1(O)CCN2CC3c4ccccc4CCc4cccc(c43)C2C1 (centres undefined) | 26.6 µM (active) | 23.7 µM (active) | inactive | inactive | inactive | inactive | 29.8 µM (active) | inactive | inactive | 14.1 µM (active) |  |  |  |  |  |  |
| CN(C)CCOc1ccccc1Cc1ccccc1 (tested in a mixture with another compound) |  |  | inactive | inactive |  | inactive | inactive | inactive |  |  | inactive |  |  |  |  |  |
| O=C(OCCO)c1ccccc1O | inactive | inactive | inactive | inactive | inactive | inactive | inactive | inactive | inactive |  | inactive | inactive | inactive | inactive |  |  |
| CCC(=O)OCC(=O)[C@@]1(OC(=O)CC)[C@H](C)C[C@H]2[C@@H]3CCC4=CC(=O)C=C[C@]4(C)[C@@]3(F)[C@@H](O)C[C@@]21C | inactive |  |  | inactive |  | inactive | inactive | inactive | inactive |  | inactive |  | inactive | inactive |  |  |
| O=C(CCCN1CCC(n2c(=S)[nH]c3ccccc32)CC1)c1ccc(F)cc1 |  | 26.6 µM (active) |  | inactive | inactive |  |  | 11.9 µM (active) |  |  | inactive |  |  | inactive |  |  |
| NCCC[C@H](N)CC(=O)N[C@H]1CNC(=O)[C@H]([C@H]2C[C@H](O)NC(N)=N2)NC(=O)/C(=C/NC(N)=O)NC(=O)[C@H](CO)NC(=O)[C@H](CO)NC1=O (β3hOrn-[Dap]SS[ΔAla(Z-3-ureido)][X5]; lactam 1-C) | inactive | inactive | inactive | inactive |  | inactive | inactive | inactive | inactive |  | inactive |  |  | inactive |  |  |
| CCOc1ccc(N=C(C)Nc2ccc(OCC)cc2)cc1 | inactive | inactive | inactive |  | inactive |  | inactive | inactive |  |  | inactive | inactive | inactive | inactive | inactive |  |
| CCCCCCCN(CC)CCCC(O)c1ccc(NS(C)(=O)=O)cc1 (centres undefined) | 23.7 µM (active) | 21.1 µM (active) | inactive | inactive |  |  |  |  |  |  | inactive |  |  | inactive |  |  |
| CN(CCO)CC(O)Cn1cnc2c1c(=O)n(C)c(=O)n2C (centres undefined) (tested in a mixture with another compound) | inactive | inactive | inactive | inactive |  | inactive | inactive | inactive | inactive |  | inactive |  |  | inactive |  |  |
| N=C(N)c1ccc(OCCCOc2ccc(C(=N)N)cc2Br)c(Br)c1 |  |  | inactive |  |  |  |  |  |  |  |  |  |  |  |  |  |
| CC(CC(c1ccccc1)c1ccccc1)NC(C)(C)C (centres undefined) |  | 21.1 µM (active) | inactive |  | inactive |  | inactive | inactive | inactive |  | inactive |  | inactive | inactive | inactive |  |
| Cc1onc(-c2ccccc2)c1C(=O)N[C@@H]1C(=O)N2[C@@H]1SC(C)(C)[C@@H]2C(=O)O | inactive | inactive | inactive |  | inactive | inactive | inactive | inactive | inactive |  | inactive | inactive | inactive | inactive | inactive |  |
| CN1CCc2c(c3ccccc3n2Cc2ccccc2)C1 |  |  | inactive |  |  | inactive | inactive | inactive | inactive |  | inactive |  |  | inactive |  |  |
| C/C=C(/CC[C@@H](C)[C@H]1CC[C@H]2C3=CC[C@H]4[C@H](C)[C@@H](O)CC[C@]4(C)[C@H]3CC[C@]12C)C(C)C | inactive |  | inactive | inactive |  | inactive | inactive |  | inactive |  | inactive |  |  | inactive |  |  |
| CCOC(=O)Nc1ccc2c(c1)N(C(=O)CN(C)C)c1ccccc1CC2 | 48.6 µM (active) | 48.6 µM (active) | inactive | inactive |  |  |  |  |  |  |  |  |  |  |  |  |
| Cc1ccc(C2(O)CCN(CCCC(=O)c3ccc(F)cc3)CC2)cc1 | 13.3 µM (active) |  | inactive | inactive | inactive | inactive | inactive |  |  |  |  | inactive | inactive | inactive | inactive |  |
| CCC(=O)OCC(=O)[C@@]1(OC(=O)CC)[C@@H](C)C[C@H]2[C@@H]3CCC4=CC(=O)C=C[C@]4(C)[C@@]3(F)[C@@H](O)C[C@@]21C |  |  |  | inactive | 23.9 µM [fluorescent] (active) |  | 3.76 µM (active) | inactive | inactive |  | inactive |  |  | inactive |  |  |
| CC#CCC(C)[C@H](O)/C=C/[C@@H]1[C@H]2C/C(=C/CCCC(=O)O)C[C@H]2C[C@H]1O (some centres undefined) | inactive | inactive | inactive | inactive | inactive |  | inactive | inactive | inactive |  | inactive | inactive | 29.8 µM (active) | inactive |  |  |
| CCCC(=O)O[C@]1(C(=O)COC(=O)CC)[C@@H](C)C[C@H]2[C@@H]3CCC4=CC(=O)C=C[C@]4(C)[C@@]3(F)[C@@H](O)C[C@@]21C | inactive | inactive | inactive | inactive | inactive |  | inactive |  |  |  |  |  | inactive | inactive |  |  |
| C=C[C@]1(C)C[C@@H](OC(=O)CSCCN(CC)CC)[C@]2(C)[C@H](C)CC[C@]3(CCC(=O)[C@H]32)[C@@H](C)[C@@H]1O |  | 23.7 µM (active) | inactive | inactive | inactive | 10.6 µM (active) | inactive | inactive | inactive | 15.8 µM (active) |  | inactive | inactive |  | inactive | inactive |
| CCOC(=O)CN[C@@H](C(=O)N1CC[C@H]1C(=O)NCc1ccc(/C(N)=N/O)cc1)C1CCCCC1 |  |  |  | inactive | inactive | inactive | inactive | inactive | inactive |  |  |  | inactive |  | inactive |  |
| CCCC(CCC)C(N)=O | inactive | inactive | inactive | inactive | inactive |  | inactive |  | inactive |  | inactive | inactive | inactive | inactive | inactive |  |
| C[N+]1(C)CCN(CC(O)(c2ccccc2)C2CCCCC2)CC1 (centres undefined) |  |  |  | inactive |  | inactive | inactive | inactive |  |  | inactive |  |  | inactive |  |  |
| CN1CCN(C2=Nc3ccccc3Cc3ccccc32)CC1 | 13.3 µM (active) | 23.7 µM (active) | inactive | inactive | inactive | inactive | inactive |  | inactive |  | inactive | inactive | inactive | inactive | inactive |  |
| CN1CCN(CCC=C2c3ccccc3Sc3ccc(S(=O)(=O)N(C)C)cc32)CC1 | 13.3 µM (active) | 8.41 µM (active) |  |  | inactive |  |  | inactive |  |  |  | inactive | inactive | 29.8 µM (active) | inactive |  |
| C[C@]12CCC(=O)C[C@@H]1CC[C@@H]1[C@@H]2CC[C@]2(C)C=CC[C@@H]12 |  |  | inactive | inactive | 8.49 µM [inconclusive] (active) | inactive | inactive |  | inactive | inactive | inactive |  | 11.9 µM (active) | inactive | inactive | inactive |
| N[C@@H](C(=O)N[C@@H]1C(=O)N2C(C(=O)O)=C(Cl)CC[C@H]12)c1ccccc1 | inactive |  | inactive | inactive | inactive |  | inactive | inactive | inactive |  | inactive | inactive | inactive | inactive |  |  |
